Data on 16 compounds can be found in PubChem BioAssay (NCATS).

Each structure is given as a SMILES string. Results filed as inconclusive are left out. Active and inactive are the calls of the source. Unless noted, calls come from the whole dose curve. Numbered stars: 1 amine (or outer) side, 2 acyl side, 3 side chain; on linkers, the order of the positions; unused ones are H or OH. Bridge positions count the residues as written; N and C are the ends. Square brackets hold non-standard residues; d marks the D form. Peptide text beside a SMILES is read from it. * marks the point of attachment. ξ: configuration not given here. ξhTyr(3S-OH,4S-OH,3'-OSO3H) = NC(C(=O)O)[C@H](O)[C@@H](O)c1ccc(O)c(OS(=O)(=O)O)c1; Orn(4R-OH,5R-OH) = O=C([C@H](C[C@@H](O)[C@@H](O)N[*:3])N[*:1])[*:2]; X2 = CCCCCOc1ccc(-c2cc(-c3ccc(C(=O)*)cc3)no2)cc1; X3 = C[C@H]1CN([*:1])C(C(=O)[*:2])[C@H]1O; ξGln(3R-OH) = NC(=O)C[C@@H](O)C(N)C(=O)O; ξPro(4R-OH) = O=C(O)C1C[C@@H](O)CN1; ξThr(3R) = C[C@@H](O)C(N)C(=O)O

Test [1] is described as follows: Primary qHTS for inhibitors of SARS-S pseudo-typed particle cell entry (AID 1479145; note: nearly all actives have a fitted effect of over 45% in size; for activity change, negative = inhibition: % is set by controls: 0 for no effect and ±100 for the full control effect). (Quantitative high-throughput screening tests each substance at several concentrations.)
Test [2] in a line: Primary qHTS for Huh7 cytotoxicity: counterscreen for inhibitors of MERS-S pseudotyped particle cell entry (AID 1479147). The following applies: outcome: dose series up to 57.1 µM unless noted.
A short description of test [3]: Primary qHTS for inhibitors of MERS-S pseudo-typed particle cell entry (AID 1479149). For activity change, negative = inhibition: % is set by controls: 0 for no effect and ±100 for the full control effect. Note: nearly all actives have a fitted effect of over 60% in size.
Test [4] in a line: Primary qHTS for Vero E6 cytotoxicity: counterscreen for inhibitors of SARS-S pseudo-typed particle cell entry (AID 1479150). The following applies: outcome: dose series up to 57.1 µM unless noted.
The nature of test [5]: Cytotoxicity counterscreen for inhibitors of SARS-CoV-2 cell entry (AID 1645845). Note: nearly all actives have a fitted effect of over 50% in size. Summed up:
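Expi293F/hACE2 cells seeded overnight; cpd pin-transferred in DMSO, 1 h preincubation, + media, 48 h 37 C 5% CO2; ATPLite 1step luminescence; normalized to cells and no cells.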
Background: A counterscreen serves to expose hits that act by an unwanted route or on another target.

Test [6] can be described thus: Primary qHTS to identify inhibitors of SARS-CoV-2 cell entry (AID 1645846). Note: nearly all actives have a fitted effect of over 45% in size. The following applies: activity change, negative = inhibition: at 57.1 µM (top of the series) unless noted. The gist of the method:
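Using luciferase-reporting pseudoviruses carrying Wuhan-Hu-1 spike, the screen tracks entry into stably ACE2-expressing cells over 48 hr. Activity is expressed relative to spike particles versus particles lacking any fusion protein.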

Another test has as its system CRL-7250. The test is described as follows: qHTS assay to identify novel small-molecules to repurpose for Merkel cell carcinoma treatment (AID 1296009; active = well fitted inhibition curve with a large enough effect; note: nearly all actives have a fitted effect of over 60% in size). The note with it: MCC and control cell lines, CellTiter-Glo viability, 72 h; series mostly up to 92 µM. The gist of the method: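 Cells exposed to NPC (8-point) and MIPE (11-point) compound dilutions for 72 hr at 37 degree celsius; viability read by CellTiter-Glo luminescence, normalized to no-cell and DMSO in-plate controls.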

Test [7] is described as follows: Confirmatory qHTS to identify inhibitors of SARS-CoV-2 cell entry (AID 1645844). Note: nearly all actives have a fitted effect of over 45% in size. Note: potency is the fitted concentration of half-maximal effect. The gist of the method:
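HEK293-ACE2 cells (Expi293F stably expressing human ACE2) were pretreated with compounds for 1 hr at 37C, then infected with MLV-based particles carrying Wuhan-Hu-1 spike (C-terminal 19-aa truncation). Luciferase luminescence read after 48 hr; normalized to spike PP (100%) and bald PP (0%).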

A short description of test [8]: Confirmatory qHTS for VERO E6 Cytotoxicity Assay: Counterscreen for SARS-CoV-2 CPE Assay (AID 1508605). Note: % is set by controls: 0 for no effect and ±100 for the full control effect; nearly all actives have a fitted effect of over 60% in size.
The nature of test [9]: qHTS for inhibitors of Rabies Virus screened against the NCATS CANVASS Library (AID 1347402). Note: 0% is about no effect.
Test [10] can be described thus: qHTS for Inhibitors of the Functional Ribonucleoprotein Complex (vRNP) of Lassa (LASV) Arenavirus: Viability assay - alamar blue signal for LASV Primary Screen (AID 1347083; calls by dose curve; tested in HEK293 reporter line; note: potency is the fitted concentration of half-maximal effect; nearly all actives have a fitted effect of over 80% in size).
In test [11] the target is Nucleoprotein (Lymphocytic choriomeningitis virus (strain Armstrong)) (UniProt P09992). In words: qHTS for Inhibitors of the Functional Ribonucleoprotein Complex (vRNP) of Lymphocytic Choriomeningitis Arenaviruses (LCMV): LCMV Primary Screen - GLuc reporter signal (AID 1347086). Note: potency is the fitted concentration of half-maximal effect; nearly all actives have a fitted effect of over 70% in size.
Test [12] can be described thus: Confirmatory qHTS for activators (rescue) of SARS-CoV-2 Cytopathic Effect (CPE) (AID 1508606). Note: potency is the fitted concentration of half-maximal effect; nearly all actives have a fitted effect of over 70% in size.
Test [13] can be described thus: qHTS for Inhibitors of the Functional Ribonucleoprotein Complex (vRNP) of Lymphocytic Choriomeningitis Arenaviruses (LCMV): Viability assay - alamar blue signal for LCMV Primary Screen (AID 1347085; calls by dose curve; tested in HEK293 reporter line; note: % is set by controls: 0 for no effect and ±100 for the full control effect; nearly all actives have a fitted effect of over 80% in size).

Sequence of Nucleoprotein (Lymphocytic choriomeningitis virus (strain Armstrong)) (P09992 whole entry, looked up): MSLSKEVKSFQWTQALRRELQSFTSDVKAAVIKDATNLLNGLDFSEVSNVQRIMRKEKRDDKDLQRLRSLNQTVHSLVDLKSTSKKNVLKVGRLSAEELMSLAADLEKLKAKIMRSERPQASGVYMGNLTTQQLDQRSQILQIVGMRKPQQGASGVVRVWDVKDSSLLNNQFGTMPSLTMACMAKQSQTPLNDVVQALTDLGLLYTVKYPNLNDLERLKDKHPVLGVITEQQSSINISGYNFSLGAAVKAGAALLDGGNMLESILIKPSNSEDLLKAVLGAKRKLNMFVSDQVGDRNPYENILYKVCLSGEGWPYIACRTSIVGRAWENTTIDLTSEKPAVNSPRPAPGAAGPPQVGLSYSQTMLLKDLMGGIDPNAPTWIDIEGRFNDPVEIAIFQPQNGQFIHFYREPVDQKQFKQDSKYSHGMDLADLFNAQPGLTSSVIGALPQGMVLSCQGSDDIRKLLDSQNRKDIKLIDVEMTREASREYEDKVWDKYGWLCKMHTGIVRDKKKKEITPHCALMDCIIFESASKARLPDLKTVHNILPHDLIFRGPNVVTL

As to `COc1ccc2c3c1O[C@H]1C[C@@H](O)C=C[C@@]31CCN(C)C2`, the Potency result (in test [1]; in test [3]; in test [5]; in [6]; in the test with CRL-7250) was “inactive” in each case. Further, the call in [2] and in test [4] was inactive.

As for `CCOC(=O)[C@H]1O[C@@H]1C(=O)N[C@@H](CC(C)C)C(=O)NCCC(C)C`, the Potency in test [7] is 0.0681 µM (active). In addition, the Potency entry (in test [5]; with CRL-7250) was “inactive” in each case.

As for `CN(C)S(=O)(=O)c1ccc(NC(=S)N2CCC(C(O)(c3ccccc3)c3ccccc3)CC2)cc1`, the Potency entry (in test [8]; in the test with CRL-7250) was “inactive” each time.

As for `C[C@H](O)[C@H](O)[C@H]1CNc2nc(N)[nH]c(=O)c2N1`, the result in test [2] and in [4] was inactive. For the same compound, the Potency result (in test [3]; in [5]; with CRL-7250) was “inactive” each time. Further, in test [6], the activity change, negative = inhibition is -28%.

Regarding `CCCCCOc1ccc(-c2cc(-c3ccc(C(=O)N[C@H]4C[C@@H](O)[C@@H](O)NC(=O)C5[C@@H](O)[C@@H](C)CN5C(=O)C([C@H](O)CC(N)=O)NC(=O)C([C@H](O)[C@@H](O)c5ccc(O)c(OS(=O)(=O)O)c5)NC(=O)C5C[C@@H](O)CN5C(=O)C([C@@H](C)O)NC4=O)cc3)no2)cc1` (stereo partly drawn) (X2-[Orn(4R-OH,5R-OH)][ξThr(3R)][ξPro(4R-OH)][ξhTyr(3S-OH,4S-OH,3'-OSO3H)][ξGln(3R-OH)][X3]; lactam 1-C), the Potency entry (in test [1]; in test [3]; in the test on CRL-7250) was “inactive” throughout. The outcome in [2] is “inactive [at 26.4 µM]”. Further, the compound was classed as inactive in test [4].

Consider `CC(C)c1ccc2c(c1)CCC1[C@](C)(C(=O)O)CCC[C@]21C` (stereo partly specified), for which the call in test [9] was inactive. Moreover, in the test on CRL-7250, the Potency entry was “inactive”.

As to `CCCCCCCCCCCC1=C(O)C(=O)C=C(O)C1=O`, the Potency in test [10] was 4.85 µM (active). For the same compound, the Potency result (in [5]; in test [6]; in the test on CRL-7250) was “inactive” each time.

On to `CC[C@@](C)(Nc1ccnc(-c2c[nH]c3ncccc23)n1)C(=O)NCC(F)(F)F`, for which the Potency entry (in [7]; in test [5]; in the test on CRL-7250) was “inactive” in each case.

For `CCCSc1nc(N[C@@H]2C[C@H]2c2ccc(F)c(F)c2)c2nnn([C@@H]3C[C@H](OCCO)[C@@H](O)[C@H]3O)c2n1`, the compound was called inactive in [2] and in test [4]. Also, the Potency result (in test [3]; in [5]; in the test with CRL-7250) was “inactive” each time.

In the case of `COC(=O)N(C)c1c(N)nc(-c2nn(Cc3ccccc3F)c3ncccc23)nc1N`, the Potency result (in test [1]; in [3]; in test [5]; in test [6]; in the test with CRL-7250) was “inactive” in each case. Besides, the compound was classed as inactive in [2] and in [4].

In the case of `Cc1c(C)n(Cc2ccc(-c3ccccc3C(=O)O)cc2)c2ccc(C(=O)N[C@@H](C)c3ccc([N+](=O)[O-])cc3)cc12`, the Potency in [11] is 4.85 µM (active). Besides, the Potency entry with CRL-7250 is “inactive”.

With `CN1CC[C@@H](c2c(O)cc(O)c3c(=O)cc(-c4ccc(C(F)(F)F)cc4Cl)oc23)[C@@H]1CO`, the Potency entry (in test [8]; in test [5]; with CRL-7250) was “inactive” each time. Further, in test [6], the activity change, negative = inhibition is -12.4%.

`Cn1ncc2cc(-c3cnc(N)c(Cl)c3N3CCC4(CCNC4=O)CC3)ccc21`: the Potency in [12] is 2.82 µM (active). The Potency entry (in test [5]; in the test with CRL-7250) was “inactive” in each case.

Take `O=C(Nc1ccccc1)Nc1ccc(-c2ccc(C(=O)[C@H]3CCC[C@H]3C(=O)O)cc2)cc1`: the Potency entry (in test [13]; in the test on CRL-7250) was “inactive” each time.

For the compound `c1cc(OCCN2CCCCC2)cc(-c2n[nH]c3ccc(-c4ncn[nH]4)cc23)c1`, the Potency entry (in test [13]; in test [5]; in the test with CRL-7250) was “inactive” in each case.

For `CN1CCC(c2cn(C)c3ccc(OS(=O)(=O)c4c(F)cccc4F)cc23)CC1`, the Potency entry (in test [8]; in the test with CRL-7250) was “inactive” in each case. The Potency in [12] is 11.2 µM (active).
